According to PubChem BioAssay (NCI):
Values joined by “and” are separate entries in the source; they are usually repeats but may differ in a detail not shown here. Identical values can stand only once. The panel holds about 83,000 compounds, 20% with a hit somewhere; the sample as a whole holds those more often.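 How to read the values: 0–100, growth inhibition (40 = 60% inhibited); 0, no net growth; -100 to 0, cell death (-40 = 40% of starting cells died; -100 = all dead).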 Active and inactive are the calls of the source. The calls were made as follows: active = growth percent below 10; inactive = the rest.

Assays:
Test in all cases: NCI-60 one-dose screen, 48 h (100 = growth as untreated, 0 = no growth, -100 = all killed)
Settings in all cases: 10 µM unless noted
[1] = test system: T-47D breast
[2] = test system: BT-549 breast
[3] = test system: MDA-MB-435 melanoma
[4] = test system: SW-620 colon
[5] = test system: MCF7 breast
[6] = test system: HCT-116 colon
[7] = test system: HCC-2998 colon
[8] = test system: KM12 colon

Measured: growth

CC1=NN(c2ccccc2)C(=O)C1C(=O)c1ccccc1 (stereo not drawn)
inactive: [1] 86.9% | [2] 103% | [3] 104% | [4] 101% | [5] 86% | [6] 98.3% | [7] 90.5% | [8] 93.2%

C/C(=N\NC(=O)c1ccncc1)c1ccccc1O
inactive: [1] 30.8% and 24.3% | [2] 52% and 20.7% | [3] 50.5% and 57.5% | [5] 13.2% and 13.4% | [7] 25% and 32.1% | [8] 31.9% and 34.4%
active: [6] 5.77% and 2.15%

O=Nc1ccc(O)cc1
inactive: [1] 87.5% and 85.2% | [2] 83% | [3] 104% and 108% | [5] 84.6% and 93.4% | [6] 103% and 78.3% | [7] 101% and 104% | [8] 101% and 94.7%

S=C1SCN(Cc2ccccc2)CN1Cc1ccccc1
inactive: [1] 41.4% | [2] 93.6% | [3] 85.5% | [4] 32.9% | [5] 17.8%
active: [6] 7.28% | [8] 5.8%

CN(Cc1ccccc1)Cc1ccccc1
inactive: [1] 92.8% | [2] 106% | [3] 105% | [4] 112% | [5] 97.9% | [6] 103% | [8] 98.5%

N#C/C(=C/c1c(O)ccc2ccccc12)C(N)=O
inactive: [1] 87.5% | [2] 93.7% | [3] 104% | [4] 94.6% | [5] 95.1% | [6] 101% | [8] 93.8%

O=C(Nc1ccc(Cl)cc1)c1cc2ccccc2cc1O
12% (inactive) and -0.605% (active): [5]
active: [8] 8.59% and 2.94%
18.9% (inactive) and -44.3% (active): [6]
inactive: [1] 15.9% and 15.4% | [2] 23.3% | [3] 39.2% and 25.9%
13.3% (inactive) and 5.94% (active): [4]

O=C(O)C1(C(=O)O)CCC1.[NH2-].[NH2-].[Pt+2]
inactive: [1] 96.6% and 102% | [2] 103% and 106% | [3] 108% and 99.5% | [4] 111% and 103% | [5] 98.5% and 90.9% | [6] 107% and 108% | [8] 112% and 100%

CCCCCCCCCCCCCCCc1cc(O)ccc1N
active: [1] -5.74% and -86.4%
inactive: [3] 99.4% and 87.2% | [4] 114% and 108% | [5] 72.2% and 35.3% | [6] 94.4% and 91.4% | [8] 64.2% and 72%
-36.3% (active) and 12.7% (inactive): [2]

CCN1CCN(CCNc2nccc(-c3c(-c4cccc(O)c4)nc4sccn34)n2)S1(=O)=O
inactive: [1] 76.7% and 72.5% | [2] 72% and 83.8% | [3] 20% and 11% | [4] 107% and 101% | [5] 86.8% and 83.6% | [6] 53.5% and 47.7% | [8] 52.4% and 68.9%

COc1cc(/C=N/Nc2nc3c([nH]2)c(=O)n(C)c(=O)n3C)ccc1O
inactive: [1] 93% and 102% | [2] 103% and 112% | [3] 104% and 116% | [4] 105% and 110% | [5] 97% and 95.2% | [6] 100% and 108% | [8] 67.6% and 79.4%
